# Reference: ChEMBL document CHEMBL3433997, “St. Jude Leishmania screening dataset” (2016)
# Key:
# Assay type in all cases: functional
# [1] = molecular target: Solute carrier family 2, facilitated glucose transporter member 1 (Homo sapiens) (UniProt P11166); experiment: ST_JUDE_LEISH: Cytotoxicity at 2uM final concentration against transgenic Leishmania Mexicana promastigotes LmGLUT1 that are glucose transport deficient and complemented with the human glucose transporter GLUT1. Activity is measured by DNA content using SYBR green in vitro
# [2] = molecular target: Hexose transporter 1 (Plasmodium falciparum) (UniProt O97467); experiment: ST_JUDE_LEISH: Cytotoxicity at 2uM final concentration against transgenic Leishmania Mexicana promastigotes LmPfHT that are glucose transport deficient and complemented with the Plasmodium falciparum hexose transporter. Activity is measured by DNA content using SYBR green in vitro
# [3] = molecular target: Glucose transporter (Leishmania mexicana) (UniProt O61059); experiment: ST_JUDE_LEISH: Cytotoxicity at 2uM final concentration against transgenic Leishmania Mexicana promastigotes LmGT2 that are glucose transport deficient and complemented with the L. Mexicana glucose transporter 2. Activity is measured by DNA content using SYBR green in vitro
# Solute carrier family 2, facilitated glucose transporter member 1 (Homo sapiens), sequence (P11166 whole entry): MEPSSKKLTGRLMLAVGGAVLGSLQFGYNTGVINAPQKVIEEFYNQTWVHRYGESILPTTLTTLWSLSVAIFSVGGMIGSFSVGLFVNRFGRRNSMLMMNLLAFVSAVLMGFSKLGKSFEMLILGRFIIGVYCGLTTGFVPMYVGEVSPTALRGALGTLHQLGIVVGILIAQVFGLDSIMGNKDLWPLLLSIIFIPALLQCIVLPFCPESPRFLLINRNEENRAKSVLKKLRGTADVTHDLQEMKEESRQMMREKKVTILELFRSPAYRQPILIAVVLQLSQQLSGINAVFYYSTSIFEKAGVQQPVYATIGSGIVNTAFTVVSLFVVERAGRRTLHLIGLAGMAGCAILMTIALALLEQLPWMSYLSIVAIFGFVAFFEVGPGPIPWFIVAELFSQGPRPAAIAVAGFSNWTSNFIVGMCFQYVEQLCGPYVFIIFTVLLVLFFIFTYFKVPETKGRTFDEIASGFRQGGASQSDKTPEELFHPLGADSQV
Structure (SMILES),inhibition [1] [%],inhibition [2] [%],inhibition [3] [%]
O=C(N[C@@H](Cc1ccccc1)C(=O)NCc1cccc2ccccc12)c1ccc(O)c(-c2ccc(Cl)c(Cl)c2)c1,0.35,2.09,0.79
O=C(Nc1ccc2c(c1)CCC2)N[C@H]1CCN(CCCCCNC(=O)C2CC2c2ccc(Cl)c(Cl)c2)C1 (stereo partly specified),-0.7,0.43,-0.01
COc1ccc(CNc2ccnc3cc(OC)ccc23)cc1,-1.06,12.2,3.66
Cc1nc2ccccc2c(=O)n1/N=C/c1ccccc1[N+](=O)[O-],3,1.45,2.65
Cc1cccc(Cn2ccc3c(N)nc(N)nc32)c1,4.57,3.14,3.04
O=C(C=Cc1ccc(Cl)c(Cl)c1)NCCCCCN1CCC(CCCNS(=O)(=O)c2ccc(F)cc2)CC1,1.12,-1.5,-0.43
CC(C)CCN1CCC(Oc2ccc(NC(=O)c3ccco3)cc2Cl)CC1,7.85,9.84,5.26
Cc1ccc(CNc2ccc3ncc(-c4cccc(C(=O)NCCN(C)C)c4)n3n2)c(C)c1,5.82,5.31,4.49
CC(C)N1CCN(C(=O)c2ccc(CNCCCN3CCN(c4ccccc4C(F)(F)F)CC3)s2)CC1,-4.83,0.84,4.26
CNC(=O)c1cnc(Nc2ccc(OCC(O)CN(C)C)cc2)nc1Nc1cccc(OC(C)C)c1 (stereo unspecified),2.84,-0.45,1.38
Cc1cccc2nc(-c3cccc(-c4ccc(NC(=O)CCc5c[nH]cn5)cc4)c3)[nH]c12,7.76,9.49,8.27
COc1cc(Cc2cnc(N)nc2N)cc(OCCCCC2SC(=O)NC2=O)c1Br (stereo unspecified),6.08,4.54,5.43
